Test results published in article PMC11062922 (Nature Chemical Biology, 2023).
Like-named read-outs stand apart in the source and are kept apart here.

Experiments:
Parameters in all cases: species or system human, MV4-11 + K-562 + COLO205 + SK-N-BE2 + OVCAR-8
BMP2K = conditions: read-out: apparent Kd; compound concentrations: 100 nM and 1000 nM (sheet 'Samples'), CATDS: 7.6838434423815494E-2; n = 1
CDKL5 = conditions: read-out: apparent Kd; compound concentrations: 100 nM and 1000 nM (sheet 'Samples'), CATDS: 7.5707148377712405E-2; n = 1
FLT3 = conditions: read-out: apparent Kd, compound concentrations: 100 nM and 1000 nM (sheet 'Samples'), n = 1
GSK3A = conditions: read-out: apparent Kd; compound concentrations: 100 nM and 1000 nM (sheet 'Samples'), CATDS: 8.1333822841740205E-2; n = 1
GSK3B = conditions: read-out: apparent Kd; compound concentrations: 100 nM and 1000 nM (sheet 'Samples'), CATDS: 7.5519353695847294E-2; n = 1
HSPE1 = conditions: read-out: apparent Kd; compound concentrations: 100 nM and 1000 nM (sheet 'Samples'), CATDS: 0.31901289007405398; n = 1
ICK = conditions: read-out: apparent Kd; compound concentrations: 100 nM and 1000 nM (sheet 'Samples'), CATDS: 5.8957301425707501E-2; n = 1
JAK1 = conditions: read-out: apparent Kd; compound concentrations: 100 nM and 1000 nM (sheet 'Samples'), CATDS: 9.4979881318968506E-2; n = 1
MAPK9 = conditions: read-out: apparent Kd; compound concentrations: 100 nM and 1000 nM (sheet 'Samples'), CATDS: 5.8843363107673401E-2; n = 1
NUAK1 = conditions: read-out: apparent Kd; compound concentrations: 100 nM and 1000 nM (sheet 'Samples'), CATDS: 6.5408557388510299E-2; n = 1
PGK1 = conditions: read-out: apparent Kd; compound concentrations: 100 nM and 1000 nM (sheet 'Samples'), CATDS: 0.33349072490792903; n = 1
PKM = conditions: read-out: apparent Kd; compound concentrations: 100 nM and 1000 nM (sheet 'Samples'), CATDS: 6.2556323198701705E-2; n = 1
AURKA = conditions: read-out: apparent Kd; compound concentrations: 100 nM and 1000 nM (sheet 'Samples'), CATDS: 7.2956934491261893E-2; n = 1
AURKB = conditions: read-out: apparent Kd, compound concentrations: 100 nM and 1000 nM (sheet 'Samples'), n = 1
EPHB6 = conditions: read-out: apparent Kd; compound concentrations: 100 nM and 1000 nM (sheet 'Samples'), CATDS: 7.4696774901665194E-2; n = 1
FER = conditions: read-out: apparent Kd; compound concentrations: 100 nM and 1000 nM (sheet 'Samples'), CATDS: 5.6438447882713398E-2; n = 1
FES = conditions: read-out: apparent Kd; compound concentrations: 100 nM and 1000 nM (sheet 'Samples'), CATDS: 5.2113476135959902E-2; n = 1
FLT4 = conditions: read-out: apparent Kd, compound concentrations: 100 nM and 1000 nM (sheet 'Samples'), n = 1
IRAK3 = conditions: read-out: apparent Kd; compound concentrations: 100 nM and 1000 nM (sheet 'Samples'), CATDS: 5.7923631136655801E-2; n = 1
MET = conditions: read-out: apparent Kd; compound concentrations: 100 nM and 1000 nM (sheet 'Samples'), CATDS: 6.0904662121703403E-2; n = 1
MST1R = conditions: read-out: apparent Kd; compound concentrations: 100 nM and 1000 nM (sheet 'Samples'), CATDS: 5.5385881905980802E-2; n = 1
PDGFRB = conditions: read-out: apparent Kd, compound concentrations: 100 nM and 1000 nM (sheet 'Samples'), n = 1
PLK4 = conditions: read-out: apparent Kd; compound concentrations: 100 nM and 1000 nM (sheet 'Samples'), CATDS: 9.5800604648041798E-2; n = 1
TNK1 = conditions: read-out: apparent Kd; compound concentrations: 100 nM and 1000 nM (sheet 'Samples'), CATDS: 0.119940011708452; n = 1
DCTPP1 = conditions: read-out: apparent Kd; compound concentrations: 100 nM and 1000 nM (sheet 'Samples'), CATDS: 8.7325060780524003E-2; n = 1
DDR2 = conditions: read-out: apparent Kd; compound concentrations: 100 nM and 1000 nM (sheet 'Samples'), CATDS: 8.3380311484054601E-2; n = 1
PI4KB = conditions: read-out: apparent Kd; compound concentrations: 100 nM and 1000 nM (sheet 'Samples'), CATDS: 0.119169210644034; n = 1
PIK3CD = conditions: read-out: apparent Kd; compound concentrations: 100 nM and 1000 nM (sheet 'Samples'), CATDS: 0.38237858605116598; n = 1
TAOK1 = conditions: read-out: apparent Kd; compound concentrations: 100 nM and 1000 nM (sheet 'Samples'), CATDS: 9.5219877084068302E-2; n = 1
EIF2AK1 = conditions: read-out: apparent Kd; compound concentrations: 100 nM and 1000 nM (sheet 'Samples'), CATDS: 0.26763431459408499; n = 1
STK3 = conditions: read-out: apparent Kd; compound concentrations: 100 nM and 1000 nM (sheet 'Samples'), CATDS: 0.22390025297111801; n = 1
STK4 = conditions: read-out: apparent Kd; compound concentrations: 100 nM and 1000 nM (sheet 'Samples'), CATDS: 0.27956924002989397; n = 1

Cc1ccc2c(c1)c(C1=C(c3cn(C)c4ccccc34)C(=O)NC1=O)cn2C [RO0317510-000]
potency estimated from few doses (BMP2K): 783 nM
potency estimated from few doses (CDKL5): 815 nM
potency estimated from few doses (FLT3; CATDS: 9.6631146746451402E-2): 449 nM
potency estimated from few doses (GSK3A): 676 nM
potency estimated from few doses (GSK3B): 820 nM
potency estimated from few doses (HSPE1): 48.4 nM
potency estimated from few doses (ICK): 1800 nM
potency estimated from few doses (JAK1): 467 nM
potency estimated from few doses (MAPK9): 1810 nM
potency estimated from few doses (NUAK1): 1250 nM
potency estimated from few doses (PGK1): 45.2 nM
potency estimated from few doses (PKM): 1450 nM

CN(c1ccc(NC(=O)Nc2c(Cl)cccc2Cl)cc1)c1ccnc(Nc2cccc(CS(C)(=O)=O)c2)n1 [GW809897X]
potency estimated from few doses (AURKA): 449 nM
potency estimated from few doses (AURKB; CATDS: 8.8518013228777503E-2): 271 nM
potency estimated from few doses (EPHB6): 421 nM
potency estimated from few doses (FER): 1010 nM
potency estimated from few doses (FES): 1400 nM
potency estimated from few doses (FLT3; CATDS: 0.75020516601315201): 3.04 nM
potency estimated from few doses (FLT4; CATDS: 0.232544079130999): 31.6 nM
potency estimated from few doses (IRAK3): 921 nM
potency estimated from few doses (MET): 774 nM
potency estimated from few doses (MST1R): 1090 nM
potency estimated from few doses (PDGFRB; CATDS: 5.6967263110053901E-2): 979 nM
potency estimated from few doses (PLK4): 224 nM
potency estimated from few doses (TNK1): 134 nM

Cn1ccc2ncnc(Oc3ccc(NC(=O)Nc4ccccc4)cc3)c21 [TPKI-69]
potency estimated from few doses (AURKB; CATDS: 0.138800296841457): 695 nM
potency estimated from few doses (DCTPP1): 2030 nM
potency estimated from few doses (DDR2): 2350 nM
potency estimated from few doses (FLT3; CATDS: 0.108927417624357): 1150 nM
potency estimated from few doses (FLT4; CATDS: 9.3314690514963106E-2): 1680 nM
potency estimated from few doses (PDGFRB; CATDS: 0.111791794909036): 1080 nM
potency estimated from few doses (PI4KB): 943 nM
potency estimated from few doses (PIK3CD): 142 nM
potency estimated from few doses (TAOK1): 1600 nM

COc1cccc(CC(=O)N2CCc3cc(-c4cn(C)c5ncnc(N)c45)ccc32)c1 [GSK2608899A]
potency estimated from few doses (AURKB; CATDS: 0.23694703885971399): 1340 nM
potency estimated from few doses (EIF2AK1): 1050 nM
potency estimated from few doses (STK3): 1510 nM
potency estimated from few doses (STK4): 966 nM
